Hits are enriched below; roughly 5.6% of the tested compounds scored in any of these assays.
CtBP-E1A inh: blocks the CtBP interaction with E1A; AID 651724; AlphaScreen GST-E1A/His-CtBP binding, 1536-well; stronger effect = lower value; 340,000 tested, 0.49% active; activity change, % (no concentration beside the values); in the data active = activity change below about -65%; inconclusive = mostly about -30% to -63%
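Protein mix (5X: 125 nM each GST-E1A, His-CtBP) was incubated with pinned compound 2 h at 37 deg C in dark, in 50 mM Tris pH 8.0 buffer with 300 mM NaCl. Glutathione donor and nickel acceptor beads followed; AlphaScreen signal read after 1 h.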
VP16 counter: Gal4-VP16 reporter inhibition counter-screen | Drosophila S2 Gal4-VP16 UAS-luciferase, luminescence, 20 h | Potency, µM (doses to about 53.6 µM), for inactives: at the top dose activity, negative = inhibition, most hits filed as inhibitors | 310,000 tested, 3.5% active | AID 2546;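 also: Gal4-VP16 expression switched on by copper sulfate through the metallothionein promoter; potency is read from the fitted curve at half-maximal effect; nearly all actives have a fitted effect of over 50% in size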
RORgamma inh: ROR gamma (mouse) transcription inhibition; 310,000 tested, 5.4% active; P51450; Potency, µM (series often up to 53.6 µM), inactives show at the highest dose activity change, negative = inhibition, usual class: inhibitors; Drosophila S2 Gal4-RORgamma UAS-luciferase reporter, 20 h; also: potency is read from the fitted curve at half-maximal effect; nearly all actives have a fitted effect of over 60% in size
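Luminescence from a UAS-regulated Photinus luciferase reporter in stably transfected Drosophila Schneider cells is measured; decreased signal marks ROR gamma inhibition. Fusion expression is induced by 700 uM copper sulfate for 20 hr.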
Six1-Eya2 blk: Six1/Eya2 interaction inhibition; AID 651725; activity change, % (no concentration beside the values); AlphaScreen GST-Six1/His-Eya2 binding, biochemical; stronger effect = lower value; Q15475+O00167; 360,000 tested, 0.56% active; in the data active = activity change below about -65%; inconclusive = mostly about -30% to -63%
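Homogeneous AlphaScreen proximity assay pairing GST-Six1 with His-tagged Eya2 (added as 5X mix: 250 nM and 500 nM) in 50 mM Tris pH 8.0, 300 mM NaCl, 1 mM TCEP. Glutathione donor and nickel acceptor beads; 1 h, 37 °C, dark.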
PKM2 activator: increases activity of human pyruvate kinase M2; P14618; 260,000 tested, 0.34% active; Potency, µM (top dose mostly 57.5 µM), for the others: top-dose activation, hits mostly activators; purified PKM2, Kinase-Glo ATP luminescence, activation; response scale: 0% is enzyme alone, no compound; also: potency is read from the fitted curve at half-maximal effect; nearly all actives have a fitted effect of over 55% in size
Target sequence (P14618 whole entry, looked up): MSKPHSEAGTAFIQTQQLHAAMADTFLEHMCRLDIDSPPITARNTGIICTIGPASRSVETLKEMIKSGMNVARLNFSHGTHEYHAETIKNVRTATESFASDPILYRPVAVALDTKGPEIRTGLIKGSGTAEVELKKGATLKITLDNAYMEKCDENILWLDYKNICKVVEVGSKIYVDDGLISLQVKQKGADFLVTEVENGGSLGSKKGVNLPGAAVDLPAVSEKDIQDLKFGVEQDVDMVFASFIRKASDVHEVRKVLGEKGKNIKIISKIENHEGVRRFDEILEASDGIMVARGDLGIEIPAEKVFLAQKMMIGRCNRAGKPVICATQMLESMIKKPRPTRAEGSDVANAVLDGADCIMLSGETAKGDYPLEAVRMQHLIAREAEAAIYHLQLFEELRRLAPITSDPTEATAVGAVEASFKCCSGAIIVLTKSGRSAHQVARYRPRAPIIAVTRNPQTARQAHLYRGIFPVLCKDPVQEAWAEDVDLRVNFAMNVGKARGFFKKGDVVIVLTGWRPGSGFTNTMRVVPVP
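ATP formation by purified human PK-M2, quantified via coupled luciferase luminescence after 1 h at room temperature with 0.1 mM ADP and 0.5 mM PEP final.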
The depositor's hits bear a star; ? = inconclusive; nt = not tested or not shown; [ ] = remark or other dose. Unless noted, calls follow the shape of the dose curve; as a rule, active = well fitted curve in the direction sought with a large enough effect; inconclusive = small, poorly fitted or top-dose-only effect, or another doubt; inactive = no such curve, though single readings can be large; an effect the other way counts as inactive or inconclusive. % is scaled to controls: 0 for no effect and ±100 for the full control effect.

SMILES | CtBP-E1A inh | VP16 counter | RORgamma inh | Six1-Eya2 blk | PKM2 activator
CN1CCN(c2ncc3nc(-c4cccs4)c(=O)n(Cc4cccs4)c3n2)CC1 | nt | ? | 13µM* | nt | nt
Cc1onc(-c2ccccc2Cl)c1C(=O)Oc1cc(N)n(S(=O)(=O)c2ccc(F)cc2)n1 | ? | -3% | 0% | -81* | -2%
O=C(COC(=O)c1ccc(-n2cnnn2)cc1)c1ccc(Br)cc1 | 7 | nt | nt | 3 | nt
FC(F)(F)c1cc(-c2ccccc2)nc(N2CCOCC2)n1 | 53 | -2% | 0.79µM* | 75 | 5%
COc1ccc(C(=O)NC2CCCCCCC2)cc1OC | 3 | nt | nt | -7 | nt
CCCOc1ccc(CSc2nc3ccccc3[nH]2)cc1 | 17 | 6.3µM* | ? | 5 | -16%
Cc1ccc2nc(NC(=O)c3ccccc3F)sc2c1 | 4 | 7.1µM* | 1.3µM* | 4 | -1%
COc1cc(CNn2cn[nH]c2=S)ccc1OCC(=O)NC(C)(C)C | 1 | -11% | -27% | -7 | -2%
O=C(CN1C(=O)NC2(CCCCC2)C1=O)N1CCN(S(=O)(=O)/C=C/c2ccccc2)CC1 | -11 | nt | nt | 9 | nt
Cc1nn(C)c2nc(NNC(=O)Nc3cc(Cl)nc(Cl)c3)cc(C(C)C)c12 | nt | 16µM* | -18% | nt | nt
COCCNC(=S)N/N=C(\C)c1ccccc1OC | -11 | 6.3µM* | 2.5µM* | -7 | 0%
CC(C)(C)CC(=O)NC(=S)Nc1ccccc1[N+](=O)[O-] | nt | ? | 6.3µM* | -13 | 2%
CCOC(=O)c1ccc(NC(=O)c2nc[nH]c2C(=O)N[C@@H](Cc2ccccc2)C(=O)OC(C)(C)C)cc1 | -9 | 7.1µM* | 2.8µM* | ? | 4%
CN(c1cccc(Cl)c1)S(=O)(=O)c1cccc(C(=O)NC2=NCCS2)c1 | 4 | -5% | 7% | 4 | 4%
COc1ccc(CCNC(=O)COC(=O)C2CC2)cc1OC | 6 | nt | nt | 1 | nt
Cc1ccc(SCCC(=O)N/N=C/c2ccccc2O)cc1 | 2 | 0.63µM* | 0.63µM* | -10 | -3%
CN(C)/C=N/C(=S)Nc1ccc(Cl)c(Cl)c1 | 5 | 3.2µM* | 1.8µM* | 13 | -1%
CCN(CC(=O)Nc1ccc2c(c1)OCCO2)C(=O)/C=C/c1cccc(C(F)(F)F)c1 | nt | nt | nt | -9 | nt
Cc1nc2cc(N3CCN(C)CC3)c(NC(=O)Cc3ccccc3)cc2c(=O)n1Cc1ccccc1 | 2 | ? | 7.1µM* | -10 | -1%
CC1(C(=O)NS(=O)(=O)c2ccc(C#N)cc2)CCN1C(=O)Cc1ccccc1Cl (stereo not drawn) | 3 | nt | nt | -2 | nt
Cc1c(Cl)cccc1NC(=O)C1=COCCO1 | 7 | nt | nt | -1 | nt
Cc1c(NC(=S)/C=C2\N(C)c3ccccc3C2(C)C)c(=O)n(-c2ccccc2)n1C | -15 | ? | 13% | -18 | -1%
COc1cccc2[nH]c3c(N4CCN(Cc5ccc6c(c5)OCO6)CC4)ncnc3c12 | nt | -3% | 28% | nt | 7%
Cc1ccc(O)c(-c2cc(-c3ccccc3[N+](=O)[O-])[nH]n2)c1 | -4 | ? | ? | -13 | 3%
FC(F)(F)c1cccc(NC(=S)NNC(=S)Nc2ccc(Cl)cc2)c1 | nt | -18% | 16% | nt | -8%
SMILES | CtBP-E1A inh | VP16 counter | RORgamma inh | Six1-Eya2 blk | PKM2 activator
Nc1nc(C(=O)N2CCOCC2)nn1S(=O)(=O)c1ccc(Cl)cc1 | -1 | 1% | -23% | 3 | -7%
O=C(NC(=S)Nc1ccc(Br)cn1)c1cncc(Br)c1 | -3 | -4% | 0.5µM* | 1 | -3%
COc1ccc(CNC(=O)CN(Cc2ccco2)C(=O)CCC(=O)Nc2ccccn2)cc1 | 9 | 4% | -3% | -1 | -9%
COc1cc(/C=C2\SC(=Nc3ccccc3)N(CCc3c[nH]c4ccccc34)C2=O)ccc1OC(C)C(=O)O (stereo not drawn) | -4 | ? | 1% | -1 | 0%
Nc1cc(=O)[nH]c(SCC(=O)NNC(=O)Cc2ccccc2)n1 | 4 | -17% | -11% | 6 | -4%
c1ccc(OCc2nnc(-c3ccccc3)o2)cc1 | 2 | 5% | 5% | 28 | 5%
CCCCC(=O)NC(=S)Nc1ccc(S(=O)(=O)N2CCCC2)cc1 | 1 | -20% | 13µM* | -1 | 2%
Cc1cccc(CS(=O)(=O)c2nnc([C@H](Cc3ccccc3)NC(=O)OC(C)(C)C)o2)c1 | 7 | 11µM* | 11µM* | 1 | ?
C/C(=N\NC(=S)NCCc1ccccc1)c1ccc(Cl)cc1 | -18 | 3.2µM* | 3.5µM* | -18 | -5%
CCN1CCN(Cc2ccc(NC(=O)c3ccc(C)c(NC(=O)C(=O)c4c[nH]c5ccccc45)c3)cc2C(F)(F)F)CC1 | -5 | ? | 13µM* | -14 | -5%
Cc1noc(/C=C/c2ccco2)c1S(=O)(=O)N1CCC(C(=O)N2CCc3ccccc3C2)CC1 | 4 | -5% | -6% | -9 | 20µM*
C/C(=N\NC(=O)C1CC1)c1ccccc1Br | 5 | 10µM* | ? | 2 | 5%
Cc1ccc(/C=N/NC(=O)c2cccc(S(=O)(=O)N3CCOCC3)c2)o1 | -15 | -6% | -24% | -11 | 3%
C(=N\Nc1nc(Nc2ccccc2)nc(N2CCOCC2)n1)/c1c[nH]c2ccccc12 | -21 | -8% | -29% | -9 | -3%
Cc1ccc(C(=O)NC(=S)/C=C2\N(C)c3ccccc3C2(C)C)cc1 | -81* | 5.6µM* | 7.1µM* | -75* | -5%
O=C(CSc1n[nH]c(-c2ccccc2O)n1)N1CCCc2ccccc21 | -1 | 14% | 11µM* | -2 | 2%
O=C(NC(=S)NCc1ccco1)c1ccc([N+](=O)[O-])cc1 | -6 | nt | nt | -23 | nt
CCC(O)CNc1nc(-n2nc(C)cc2C)nc2sc3c(c12)CCCC3 (stereo not drawn) | nt | ? | 2.5µM* | nt | -5%
CC(C)C[C@H](NC(=O)c1nc[nH]c1C(=O)N1CCc2ccccc2C1)C(=O)OC(C)(C)C | -13 | ? | 11µM* | -4 | -2%
Cc1ccsc1/C=N/Nc1cccc(C(=O)O)c1 | 1 | ? | ? | -2 | -3%
CCCc1c(C(=O)N/N=C/c2ccco2)nnn1-c1nonc1N | -3 | 4% | 0% | 5 | nt
CCOc1ccccc1OCCCCCc1c(C)n[nH]c1C | -8 | ? | ? | -4 | 0%
CCOC(=O)c1c(C(C)(C)C)oc2ccc(O)cc12 | -1 | 16µM* | -33% | -7 | 15%
CC(Sc1cccc[n+]1[O-])C(=O)Nc1ccc(Oc2ccccc2)cc1 (stereo not drawn) | 6 | 4% | 19% | 1 | -1%
CC(C)(C)c1csc(NC(=O)c2cccnc2)n1 | 6 | 16% | ? | -2 | -1%
O=C(Nc1ccc2c(c1)OCO2)C1CCCN1C(=O)Nc1ccccc1 (stereo not drawn) | 16 | 0% | 14% | 1 | -10%
O=[N+]([O-])c1ccc(COc2ccc(-c3[nH]ncc3-c3ccccc3)c(O)c2)cc1 | -6 | 5.6µM* | 7.1µM* | -12 | 4%
O=c1[nH]c(NCCO)nc2c1C1(CCCC1)Cc1ccccc1-2 | 9 | -22% | 33% | -2 | 1%
